For 24 compounds, Potency, viability and viability (% of DMSO control) results are on record in PubChem BioAssay (NCATS).

Assay [1] in a line: Quantitative High-Throughput drug screen in 47 multiple myeloma cell lines against the NCATS MIPE library collection: OPM1_PLB cell viability assay (AID 1918989). Further: nearly all actives have a fitted effect of over 40% in size. Further: potency means the concentration at half of the fitted maximal effect. The method in brief: (§1)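 MIPE 4.0 approved/investigational drugs; 500 cells/well; 48 h 37 °C humidified 5% CO2; CTG luminescence readout; DMSO = 100%, media = 0% viability.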
A short description of assay [2]: Quantitative High-Throughput drug screen in 47 multiple myeloma cell lines against the NCATS MIPE library collection: VP6_DJ cell viability assay (AID 1919867). Further: nearly all actives have a fitted effect of over 40% in size. Further: potency means the concentration at half of the fitted maximal effect. The procedure, abridged: as §1
Assay [3] can be described thus: Quantitative High-Throughput drug screen in 47 multiple myeloma cell lines against the NCATS MIPE library collection: XG1_PLB cell viability assay (AID 1919866). Further: nearly all actives have a fitted effect of over 35% in size. Further: potency means the concentration at half of the fitted maximal effect. The procedure, abridged: as §1
The nature of assay [4]: Quantitative High-Throughput drug screen in 47 multiple myeloma cell lines against the NCATS MIPE library collection: PCM6_Riken cell viability assay (AID 1919870). Further: nearly all actives have a fitted effect of over 30% in size. Further: potency means the concentration at half of the fitted maximal effect. The procedure, abridged: as §1
Assay [5] can be described thus: Quantitative High-Throughput drug screen in 47 multiple myeloma cell lines against the NCATS MIPE library collection: RPMI8226_ATCC cell viability assay (AID 1919871). Further: nearly all actives have a fitted effect of over 30% in size. Further: potency means the concentration at half of the fitted maximal effect. The method in brief:
as §1

Assay [6] can be described thus: Quantitative High-Throughput drug screen in 47 multiple myeloma cell lines against the NCATS MIPE library collection: OPM2_DSMZ cell viability assay (AID 1919872). Further: nearly all actives have a fitted effect of over 30% in size. The method in brief:
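qHTS of the MIPE 4.0 collection: 500 myeloma cells/well, 48 h drug exposure at 37C in 5% CO2, then CellTiter-Glo for 5 min at room temperature before luminescence reading.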

Assay [7] is described as follows: Quantitative High-Throughput drug screen in 47 multiple myeloma cell lines against the NCATS MIPE library collection: KMS11_JCRBsus cell viability assay (AID 1919873). Further: nearly all actives have a fitted effect of over 50% in size. Further: potency means the concentration at half of the fitted maximal effect. The method in brief:
as §1

Assay [8] is described as follows: Quantitative High-Throughput drug screen in 47 multiple myeloma cell lines against the NCATS MIPE library collection: SKMM1_PLB cell viability assay (AID 1919863). Further: nearly all actives have a fitted effect of over 35% in size. Further: potency means the concentration at half of the fitted maximal effect. The following applies: SKMM1 myeloma viability, CellTiter-Glo ATP, 48 h; viability: hits give low values. The method in brief:
as §1
A general note: Cellular ATP, detected with luciferase, serves as a proxy for viable cell number.

Assay [9] is described as follows: Quantitative High-Throughput drug screen in 47 multiple myeloma cell lines against the NCATS MIPE library collection: U266_ATCC cell viability assay (AID 1919864). Further: nearly all actives have a fitted effect of over 35% in size. Further: potency means the concentration at half of the fitted maximal effect.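 On viability (% of DMSO control): 0% = media-only wells without cells and 100% = DMSO-only wells.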 The method in brief: as §1
Assay [10] can be described thus: Quantitative High-Throughput drug screen in 47 multiple myeloma cell lines against the NCATS MIPE library collection: UTMC2_PLB cell viability assay (AID 1919868). Further: nearly all actives have a fitted effect of over 55% in size. Further: potency means the concentration at half of the fitted maximal effect.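 On viability (% of DMSO control): 100% = DMSO-only wells and 0% = media-only wells without cells.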 The following applies: CellTiter-Glo ATP luminescence, 48 h; viability (% of DMSO control): at 45.8 µM (top of the series). The procedure, abridged: as §1
Assay [11] in a line: Quantitative High-Throughput drug screen in 47 multiple myeloma cell lines against the NCATS MIPE library collection: PE2_PLB cell viability assay (AID 1919869). Further: nearly all actives have a fitted effect of over 35% in size. Further: potency means the concentration at half of the fitted maximal effect. The method in brief:
as §1

The nature of assay [12]: Quantitative High-Throughput drug screen in 47 multiple myeloma cell lines against the NCATS MIPE library collection: KMS28BM_JCRB cell viability assay (AID 1919874). Further: nearly all actives have a fitted effect of over 35% in size. Further: potency means the concentration at half of the fitted maximal effect. The procedure, abridged: as §1
The nature of assay [13]: Quantitative High-Throughput drug screen in 47 multiple myeloma cell lines against the NCATS MIPE library collection: XG6_PLB cell viability assay (AID 1919865). Further: nearly all actives have a fitted effect of over 40% in size. Further: potency means the concentration at half of the fitted maximal effect. The procedure, abridged:
as §1

By viability is commonly meant a read-out of living cells in per cent, often relative to untreated cells.

Records with an inconclusive call do not appear. Values without a mark were called inactive. Activity calls are given as the source filed them. The call rests on the fitted dose curve; in most records, active means well fitted cell-killing curve with a large enough effect; inconclusive means small, poorly fitted or top-dose-only effect, or effect the other way; inactive means no such curve, though single readings can be large or run the other way.

In the case of `Cc1ccnc(NS(=O)(=O)c2ccc(NC(=O)Nc3ccc(S(=O)(=O)Nc4nccc(C)n4)cc3)cc2)n1`, the Potency in [1] is 18.7 µM (active); in [2] it was 2.64 µM (active).

As to `Cc1cc(-c2ccc(CC(=O)Nc3ccc(-c4cccnc4)cc3)cc2)ccn1`, the Potency was 20.9 µM (active) in assay [1]; 18.7 µM (active) in assay [3]; 11.8 µM (active) in [2]; 11.8 µM (active) in assay [4]; 5.9 µM (active) in assay [5]; 20.9 µM (active) in assay [7]. The Potency entry in assay [6] was “inactive”.

Turning to `c1ccc([C@H]2CN3CCSC3=N2)cc1`, the viability in [8] was 159%. For the same compound, the Potency entry in assay [9], in assay [10], in assay [11], in assay [6] and in [12] was “inactive” each time. Further, the Potency in [3] is 16.6 µM (active).

On to `CCC(=O)N[C@H]1CC[C@H](C(=O)N(C)c2ccc(-c3nc4ccccc4o3)cc2)C1`, for which the viability in assay [8] was 132%. The Potency in assay [3] was 6.62 µM (active); in assay [2], 14.8 µM (active); in assay [11], 13.2 µM (active); in [12], 14.8 µM (active).

For `C1COC(NC(C2CC2)C2CC2)=N1`, the Potency in assay [1] is 16.6 µM (active). Moreover, the Potency result in assay [6] and in [12] was “inactive” in each case.

Take `CC1(C)CNc2cc(NC(=O)c3cccnc3NCc3ccncc3)ccc21`: the Potency result in [1] and in assay [12] was “inactive” each time. Further, the Potency was 1.66 µM (active) in assay [2], 1.32 µM (active) in assay [4], 18.7 µM (active) in assay [5] and 20.9 µM (active) in assay [7].

Regarding `Cn1cnc2c(F)c(Nc3ccc(Br)cc3Cl)c(C(=O)NOCCO)cc21`, the Potency in assay [8] was 1.18 µM (active); in assay [9], 5.26 µM (active); in assay [3] it was 0.0935 µM (active); in [2], 0.296 µM (active); in assay [11], 0.235 µM (active); in [5] it was 0.935 µM (active). For the same compound, in assay [10], the Potency result is “inactive”.

Consider `CNCc1ccc(-c2[nH]c3cc(F)cc4c3c2CCNC4=O)cc1`, for which the Potency result in [1], in assay [11], in assay [5] and in assay [6] was “inactive” each time.

For the compound `O=c1n(CCCN2CCN(c3cccc(Cl)c3)CC2)nc2ccccn12`, the Potency entry in [1], in [3], in [10], in assay [11], in assay [4] and in [5] was “inactive” each time. The Potency result in assay [6] and in assay [7] was “inactive” throughout.

For `O=C(O)COCCN1CCN(C(c2ccccc2)c2ccc(Cl)cc2)CC1` (stereo not drawn), the viability in assay [8] was 122%. In addition, the Potency result in [9], in assay [13], in [3], in [2], in assay [10] and in assay [11] was “inactive” throughout. In addition, the Potency entry in [4], in assay [6], in [7] and in assay [12] was “inactive” in each case.

On to `Nc1ccc(S(=O)(=O)Nc2ccnn2-c2ccccc2)cc1`, for which the viability in assay [8] was 145%. Moreover, the Potency entry in assay [13], in assay [11], in [4], in assay [5] and in [12] was “inactive” each time.

As for `CCN(CC)CCCC(C)Nc1ccnc2cc(Cl)ccc12` (stereo not drawn), in assay [8], the viability is 95.1%. Also, the Potency in [13] was 10.5 µM (active); in assay [3], 10.5 µM (active); in [2], 11.8 µM (active); in assay [4], 10.5 µM (active). Besides, the Potency result in assay [11], in assay [5] and in assay [6] was “inactive” each time.

`COc1ccccc1-c1cccc(-c2c(O)c3cc(C#N)c(Cl)cc3[nH]c2=O)c1`: in [8], the viability was 104%. Moreover, the Potency entry in assay [9] and in assay [5] was “inactive” in each case. Moreover, the Potency in assay [13] is 34 µM (active); in [2], 21.5 µM (active).

`O=C(C=Cc1ccc(/C=C/C(=O)Nc2ccc(C3=NCCN3)cc2)cc1)Nc1ccc(C2=NCCN2)cc1`: the viability in assay [8] is 118%. The Potency result in [13], in assay [3], in [2], in assay [11], in [4] and in assay [5] was “inactive” each time. Moreover, the Potency result in assay [12] is “inactive”.

On to `CC1(C)Cc2c(-c3ccccc3)c(-c3ccc(Cl)cc3)c(CC(=O)O)n2C1`, for which the Potency in assay [8] was 20.9 µM (active); in assay [9], 18.7 µM (active); in assay [13], 18.7 µM (active); in assay [3], 14.8 µM (active); in assay [2], 14.8 µM (active); in assay [10] it was 16.6 µM (active). Further, the Potency in assay [11] is 20.9 µM (active); in [12], 16.6 µM (active).

As to `c1ccc(-c2nn3c(c2-c2ccnc4cc(OCCN5CCOCC5)ccc24)CCC3)nc1`, the Potency entry in assay [1] and in assay [12] was “inactive” in each case. The Potency is 1.87 µM (active) in assay [2], 10.5 µM (active) in [11], 1.48 µM (active) in [4] and 20.9 µM (active) in assay [5].

For `O=C(O)CCc1ccc(NCc2cccc(Oc3ccccc3)c2)cc1`, the viability in assay [8] is 111%. Also, the Potency entry in assay [3], in assay [2], in assay [11], in [4], in assay [5] and in [6] was “inactive” each time.

Regarding `CNC(=O)c1ccc(N2C(=S)N(c3ccc(C#N)c(C(F)(F)F)c3)C(=O)C2(C)C)cc1F`, the Potency result in assay [1], in [11], in assay [5], in assay [6] and in assay [12] was “inactive” throughout. The Potency in [3] was 13.2 µM (active).

Turning to `CC[C@@H](C)[C@H](NC(=O)[C@H](CC1CCCCC1)NC(=O)c1ccno1)C(=O)N1CCC2(CCc3ccccc32)CC1`, the Potency entry in assay [1], in assay [11] and in [12] was “inactive” each time.

As for `Cn1c(=O)c(F)c(Nc2ccc(I)cc2F)c2c(=O)n(C[C@@H](O)CO)cnc21`, the Potency in assay [9] and in [11] was 9.35 µM (active) in each case. For the same compound, the Potency result in assay [3], in assay [5] and in assay [12] was “inactive” each time.

With `Cn1cc(-c2ccc3nnc(C(F)(F)c4ccc5ncccc5c4)n3n2)cn1`, the Potency entry in assay [10], in [11], in [4], in [7] and in assay [12] was “inactive” in each case.

Consider `C#Cc1cccc(Nc2ncnc3cc(OCCOC)c(OCCOC)cc23)c1`, for which the Potency in assay [9] is 13.2 µM (active); in assay [13] it was 0.0833 µM (active); in assay [10] it was 4.18 µM (active); in assay [12], 0.833 µM (active). Besides, in [6], the Potency result is “inactive”.

As for `COc1ccc2nc(S(=O)Cc3ncc(C)c(OC)c3C)[nH]c2c1` (stereo not drawn), the Potency is 16.6 µM (active) in assay [2] and 20.9 µM (active) in [4]. For the same compound, the viability (% of DMSO control) in [10] is 120% (active). The Potency result in [11], in [5] and in [7] was “inactive” throughout.

On to `Nc1nc2ccc(OC(F)(F)F)cc2s1`, for which the Potency entry in [9], in assay [11], in [7] and in assay [12] was “inactive” each time. Further, the Potency in [2] is 18.7 µM (active).
